In test [1] the test system is Zika virus NS2B-NS3 protease (unlinked complex). The experiment in a line: Primary screen GU Rhodamine qHTS for Zika virus inhibitors: Unlinked NS2B-NS3 protease assay (AID 1347159). Further: nearly all actives have a fitted effect of over 60% in size. Further: potency means the concentration at half of the fitted maximal effect. As to conditions: Recombinant ZIKV NS2B-NS3 protease, Rhodamine110 substrate fluorescence; series mostly up to 107 µM. Summed up:
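Percent inhibition came from the 15-min rise in Rhodamine110 fluorescence (1.5 microM substrate, ~15% conversion), normalized to no-inhibitor and no-enzyme wells and Hill-fitted. Unlinked protease, 25 nM, pH 8.0 Tris buffer; compounds up to 114 microM, 15-min preincubation.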
(In general: In qHTS, concentration-response curves come from the screen itself.)

Test [2] has as its system Zika virus NS2B-NS3 protease (linked construct). The experiment in a line: Primary screen NINDS Rhodamine qHTS for Zika virus inhibitors (AID 1347160). Further: nearly all actives have a fitted effect of over 55% in size. As to conditions: purified NS2B-NS3 protease, Rhodamine110 substrate fluorescence; series mostly up to 57.1 µM. Summed up:
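Rhodamine110-peptide cleavage (1.5 µM substrate) by 25 nM linked NS2B-NS3 enzyme at pH 8.0 (Tris, Tween 20), after 15 min RT preincubation with compounds; 15-min fluorescence change normalized to controls and Hill-fitted.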

Results filed as inconclusive are left out. A call without a number means that no potency is given here. Calls of active or inactive are those of the source. The call rests on the fitted dose curve; in most records, active means well fitted inhibition curve with a large enough effect; inconclusive means small, poorly fitted or top-dose-only effect; inactive means no such curve, though single readings can be large or run the other way.

Take `COc1ccccc1OCCN1CC(COc2cccc3[nH]c4ccccc4c23)OCC1=O` (configuration not stated): the Potency entry in test [1] and in test [2] was “inactive” each time.
For the molecule `CC1(C)OC[C@H](NC(=O)Nc2ccc(Br)cc2Br)[C@H](c2ccccc2)O1`, the Potency result in test [1] and in test [2] was “inactive” throughout.
For the molecule `CCCCOC(=O)NS(=O)(=O)c1sc(CC(C)C)cc1-c1ccc(Cn2ccnc2)cc1`, the Potency in test [1] was 31.6 µM (active). The Potency result in test [2] is “inactive”.
`Cc1cc(F)ccc1-c1nc(NCCN=C(N)NC#N)nc2c1ccc(=O)n2-c1c(F)cccc1F`: the Potency result in test [1] and in test [2] was “inactive” in each case.
For the molecule `Cc1c[nH]c2ncnc(N3CCC(CN)(C(=O)Nc4cccc(OC(=O)N(C)C)c4)CC3)c12`, the Potency entry in test [1] and in test [2] was “inactive” throughout.
Take `COC(=O)c1ccc2c(c1)[nH]c1ncnc(NCCCN3CCCCC3)c12`: the Potency entry in test [1] and in test [2] was “inactive” in each case.
For the molecule `O=S(=O)(Nc1ccccc1N1CCCCC1)c1ccc(Cl)s1`, the Potency result in test [1] and in test [2] was “inactive” each time.
Turning to `CN(c1ccc(NC(=O)Nc2ccccc2)cc1)S(=O)(=O)c1cnn(-c2ccc(F)cc2)c1`, the Potency entry in test [1] and in test [2] was “inactive” throughout.
For `C=C1CC[C@@H]2[C@](C)(CO)[C@H](O)CC[C@@]2(C)[C@@H]1CC(=O)C1=CCOC1=O`, the Potency entry in test [1] and in test [2] was “inactive” throughout.
As for `Cc1ccc(S(=O)(=O)N2CCC[C@H]2c2ccc(F)cc2)cc1`, the Potency entry in test [1] and in test [2] was “inactive” throughout.
As for `COc1ccc(N(C(=O)Nc2c(C)cccc2C)c2cc(Nc3ccc(N4CCN(C)CC4)cc3)ncn2)c(OC)c1`, the Potency result in test [1] and in test [2] was “inactive” throughout.
With `C[C@@H]1CC[C@]2(C(=O)O)CC[C@]3(C)C(=CCC4[C@@]5(C)CC[C@H](O)[C@](C)(C(=O)O)C5CC[C@]43C)C2[C@]1(C)O` (some centres not stated), the Potency result in test [1] and in test [2] was “inactive” throughout.
Turning to `CCOc1ccc(-n2c([C@@H](C)N(Cc3cccnc3)C(=O)Cc3ccc(OC(F)(F)F)cc3)nc3ncccc3c2=O)cc1`, the Potency result in test [1] and in test [2] was “inactive” each time.
With `CC1(C)Oc2ncnc(N)c2N=C1c1ccc(C23CCC(CC(=O)O)(CC2)CC3)cc1`, the Potency in test [1] is 50.1 µM (active). For the same molecule, in test [2], the Potency entry is “inactive”.
The like results for `COc1ccc(C(=O)Nc2c(Cl)cncc2Cl)cc1OC1CCCC1` were, in that order, “inactive” and “inactive”.
In the same order, the values of `CC(C)(C)Oc1ccc(OCC2Cc3ccccc3CN2C(=O)c2cccc3ccccc23)cc1` (configuration not stated) are “inactive” and “inactive”.
In the same order, the values of `Cc1onc(-c2ccccc2)c1C(=O)N1CCN(c2ccc([N+](=O)[O-])cc2Cl)CC1` are “inactive” and “inactive”.
As to `CC(=O)NC[C@H]1CN(c2ccc(N3CCSCC3)c(F)c2)C(=O)O1`, the Potency result in test [1] and in test [2] was “inactive” in each case.
For the molecule `O=C(CCl)Nc1cccc(NC2=NS(=O)(=O)c3ccccc32)c1`, the Potency entry in test [1] and in test [2] was “inactive” each time.
For the molecule `C=C1CC2OC(=O)C(=C)C2C(O)/C=C(\C)CCC1O` (configuration not stated), the Potency entry in test [1] and in test [2] was “inactive” each time.
For `O=C(Nc1nc2ccc([N+](=O)[O-])cc2s1)C1CCCCC1`, the Potency entry in test [1] and in test [2] was “inactive” each time.
With `COc1ccccc1N1CCN(CC[C@@](C)(C(=O)C2CCCCC2)c2ccccc2)CC1`, the Potency result in test [1] and in test [2] was “inactive” throughout.
As for `OC1(CN2CCC(COc3noc4cccc(O[C@@H]5CCOC5)c34)CC2)CCOCC1`, the Potency result in test [1] and in test [2] was “inactive” in each case.
On to `COc1ccc(C2Oc3c(OC)cc(CCCO)cc3C2COC2OC(CO)C(O)C(O)C2O)cc1OC` (configuration not stated), for which the Potency entry in test [1] and in test [2] was “inactive” each time.
Regarding `C=C1CC2[C@@]3(C)C=CC(=O)C(C)(C)C3=C(O)C(=O)[C@@]2(C)C2(C(=O)OC)C(=O)C(C)OC(=O)[C@@]12C` (some centres not stated), the Potency entry in test [1] and in test [2] was “inactive” each time.
For the molecule `O=C(Nc1ccc(-c2ccnc(Nc3ccc(N4CCOCC4)cc3)n2)cc1)C1CCCN1` (configuration not stated), the Potency result in test [1] and in test [2] was “inactive” in each case.
